# Out of some 350,000 compounds screened, about 5,500 (1.6%) were called active.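 Rule for the calls: active = significant combined selectivity score with lowered wild-type GFP, culture density cut under 30%, mutant RFP and density less affected; inactive = any of these conditions unmet.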 The list comes from a sample in which actives are over-represented; it also holds similar structures and randomly drawn compounds.
# Test: GFP drop in mixed WT/humanized-ribosome E. coli culture – GFP/RFP fluorescence, OD600, single point, bacterial rRNA inhibitor project, primary screen (AID 720706)
# Conditions: E. coli WT GFP vs humanized-ribosome RFP mutants, 24 h; GFP signal change (wild-type ribosome): stronger effect = lower value, DMSO median 0, no signal -100; OD600 change: measured here: OD600 growth, DMSO median 0, no signal -100; RFP signal change: measured here: RFP humanized mutant strains, DMSO median 0, no signal -100, concentration not given here
SMILES,GFP signal change (wild-type ribosome),OD600 change [%],RFP signal change [%]
O=C(Nc1nnc(Cc2ccc(Cl)cc2)s1)c1ccncc1,-25.9% (active),0.397,10.4
Cc1ccnc(NC(=O)CNC(=O)c2ccccc2)c1,0.565% (inactive),1.47,0.604
CNC(=O)C(NC(=O)c1ccccc1)=C(C)C,10.9% (inactive),9.13,-0.414
COCC(=O)N1CC(=O)N2[C@@H](CO)[C@@H](c3ccc(C#CC(C)C)cc3)[C@@H]2C1,-0.482% (inactive),2.33,-1.33
CC(C)NC(=O)Nc1ccc2c(c1)C(=O)N([C@@H](C)CO)C[C@H](C)[C@@H](CN(C)Cc1ccc(C(=O)O)cc1)OCCCC[C@H](C)O2,-0.801% (inactive),3.15,-0.195
CC(C)(C)NC(=O)NC(=O)CN1CCC(Cc2ccccc2)CC1,-31.9% (active),-22.7,-1.62
COc1cccc(CNC(=O)[C@H]2CCCN2C(=O)[C@H]2CCCN2C(=O)c2ccc(F)cc2)c1,2.11% (inactive),11.4,-3.48
COc1ccc2c3c([nH]c2c1)[C@@H](CO)N(C(=O)C1CC1)CC31CCN(Cc2nccs2)CC1,-6.7% (inactive),-0.445,-3.97
Cc1ccc(S(=O)(=O)N[C@H]2CC[C@@H](CC(=O)NCCCN(C)C)O[C@H]2CO)cc1,4.5% (inactive),5.89,-1.14
COC(=O)c1cc2c(N)c(C(=O)c3ccc(Cl)cc3)sc2nc1C(OC)OC,19.9% (inactive),8.88,2.24
O=C(Nc1nnc(Cc2ccccc2)s1)c1cnccn1,13.9% (inactive),13.3,1.31
Cc1ccc(S(=O)(=O)N(C)CC(=O)OCC(=O)N2CC(=O)Nc3ccccc32)cc1,2.71% (inactive),-0.97,0.17
CC(=O)Nc1ccc2c(c1)CC(=O)N(C)C[C@H](C)[C@H](CN(C)S(C)(=O)=O)O2,0.68% (inactive),1.91,0.168
COc1ccc(-c2nc(CCNC(=O)c3ccc(Br)o3)cs2)cc1,-22.8% (inactive),-75.5,-22.8
COc1ccc2c3c(n(C)c2c1)[C@@H](CO)NCC31CN(S(=O)(=O)c2cccc(C)c2)C1,-1.82% (inactive),-19.1,1.9
COc1cnc(-c2ccccn2)nc1Oc1ccc(C(C)(C)C)cc1,-55.5% (inactive),-80,-19.6
CC[C@H](NC(=O)[C@H](Cc1ccccc1)NC(=O)[C@H]1O[C@@H](n2cnc3c(=O)[nH]c(N)nc32)[C@H](O)[C@@H]1O)c1ccccc1,13.7% (inactive),14.1,2.61
CN(C)Cc1cn(CC[C@H]2CC[C@H](NS(=O)(=O)c3ccccc3)[C@@H](CO)O2)nn1,-1.38% (inactive),8.8,-1.73
O=S(=O)(Nc1ccc(O)c2ccccc12)c1ccc(OC(F)(F)F)cc1,-28.6% (active),-14.2,-9.13
CSc1nc(-c2ccco2)nn1C(=O)c1ccccc1Cl,-25.9% (active),-15.3,0.841
C[C@@H]1CN([C@H](C)CO)C(=O)c2cc(NC(=O)Nc3ccccc3)ccc2O[C@@H](C)CCCCO[C@@H]1CN(C)S(=O)(=O)c1ccc(F)cc1,1.72% (inactive),-2.21,-3.62
CC(=O)N(C)C[C@@H]1Oc2cc(-c3cccnc3)ccc2S(=O)(=O)N([C@@H](C)CO)C[C@H]1C,0.257% (inactive),-3.4,-4.17

SMILES,GFP signal change (wild-type ribosome),OD600 change [%],RFP signal change [%]
COCCn1c(SCC(=O)Nc2ccc(F)cc2F)nc2c(c1=O)SCC2,0.103% (inactive),-1.78,-3.71
COc1ccccc1C1CCN(C(=S)Nc2ccc(Br)cc2)CC1,-36.8% (active),-23.8,-10.2
Cc1cc(C)n(S(=O)(=O)c2cccc([N+](=O)[O-])c2)n1,5.54% (inactive),9.05,1.61
CC(=O)Nc1ccc(C=CC(=O)c2ccc([N+](=O)[O-])cc2)cc1,5.97% (inactive),7.9,-0.138
CCOc1ccccc1NC(=O)C1CCN(S(=O)(=O)c2c(C)nn(C)c2C)CC1,3.06% (inactive),-0.4,-2.77
O=C(C[C@H]1C[C@H]2c3cc(NC(=O)NC4CCCC4)ccc3O[C@H]2[C@@H](CO)O1)NCc1ccc(-c2ccccc2)cc1,-1.74% (inactive),-6.28,2.06
CC(C)(C)c1ccc(Oc2ccc(N)cc2)cc1,-34% (active),-27.1,-4.06
Cc1ccc(CSc2nsc(C)c2C#N)cc1,-24.5% (active),-7.04,-1.18
Cc1ccc(S(=O)(=O)NCCC(c2ccccc2)c2ccccc2)cc1C(=O)O,-40.5% (active),-24.2,-13.9
COc1ccc(NC(=O)N(C)C[C@@H]2OCCCC[C@H](C)Oc3ccc(NS(=O)(=O)c4cn(C)cn4)cc3C(=O)N([C@@H](C)CO)C[C@@H]2C)cc1,-1.73% (inactive),-0.21,1.12
CCn1c(SCC(=O)Nc2cc(C)c(Cl)cc2OC)nnc1-c1ccco1,-38.4% (inactive),-53.5,-9.88
O=C(N/N=C/c1cccc(O)c1)c1cc2c(ccc3ccccc32)o1,-16.9% (inactive),-25.4,6.33
CC(C)NC(=O)Nc1ccc2c(c1)C(=O)N([C@H](C)CO)C[C@@H](C)[C@H](CN(C)S(C)(=O)=O)O2,0.569% (inactive),1.03,-2.66
C[C@@H](O)C#Cc1ccc([C@H]2[C@H]3CN(C(=O)c4ccc5c(c4)OCO5)CCCCN3[C@H]2CO)cc1,3.47% (inactive),-9,2.17
O=C(COC(=O)CCCSc1nc2ccccc2[nH]1)Nc1ccc(Oc2ccccc2)cc1,-34.8% (inactive),-55,0.945
CC(/C=N/NC(=O)c1cc(-c2ccc3ccccc3c2)n[nH]1)=C\c1ccco1,-18.4% (active),-4.31,6.39
O=C(C[C@@H]1C[C@H]2c3cc(NS(=O)(=O)c4ccc(F)cc4)ccc3O[C@H]2[C@H](CO)O1)NC1CCCC1,-1.46% (inactive),-4.87,-0.359
CCOc1ccc(NS(=O)(=O)c2ccc(C)c(C(N)=O)c2)cc1,2.05% (inactive),7.61,0.34
C[C@H]1CN([C@@H](C)CO)C(=O)c2cccc(NC(=O)c3ccncc3)c2O[C@@H]1CN(C)C,2.69% (inactive),14.6,-0.879
CC(=O)NC[C@@H]1[C@@H](c2ccccc2)[C@@H](CO)N1C(=O)Cc1cccnc1,1.93% (inactive),9.5,-2.5
CCC(=O)N1C[C@@H](C)[C@H](OC)CN(C)C(=O)c2ccc(NC(=O)c3cc(C)on3)cc2OC[C@H]1C,0.768% (inactive),1.75,-1.23
COc1ccc2c3c(n(C)c2c1)[C@H](CO)N(Cc1cccnc1)CC31CCN(Cc2cccnc2)CC1,-3.41% (inactive),7.26,0.685

SMILES,GFP signal change (wild-type ribosome),OD600 change [%],RFP signal change [%]
Cc1ccccc1-c1ccc2c(c1)O[C@@H](CN(C)C(=O)Nc1ccc(F)cc1)[C@H](C)CN([C@@H](C)CO)S2(=O)=O,-3.25% (inactive),-11.6,-1.01
COc1ccc2oc(=O)cc(CN3CCOCC3)c2c1,18.2% (inactive),14.8,0.523
O=C(C[C@@H]1C[C@H]2c3cc(NS(=O)(=O)c4ccc(F)cc4)ccc3O[C@H]2[C@H](CO)O1)NCCc1ccccc1,0.771% (inactive),-17.4,2.06
COc1ccc(/C=C/C(=O)Nc2ccc(C34CC5CC(CC(O)(C5)C3)C4)cc2)cc1OC,-3.43% (inactive),-9.24,7.24
C[C@@H]1CN([C@H](C)CO)S(=O)(=O)c2ccc(C3=CCCC3)cc2O[C@H]1CN(C)Cc1ccccc1F,-1.53% (inactive),5.49,-3.33
C[C@H](CO)N1C[C@H](C)[C@H](CN(C)C(=O)C2CC2)Oc2ncc(C#Cc3ccccc3)cc2C1=O,-0.859% (inactive),2.9,-0.79
C[C@@H]1CCCCO[C@@H](CN(C)C(=O)c2ccccc2)[C@H](C)CN([C@@H](C)CO)C(=O)c2cc(NS(=O)(=O)c3cn(C)cn3)ccc2O1,4.03% (inactive),4.12,-1.99
CC1CCCC(NC(=O)COC(=O)[C@@H]2CC(O)CN2S(=O)(=O)c2ccc3c(c2)OCCO3)C1C (stereo not given in full),-31.5% (active),-14.6,-2.13
Cc1cc2c(cc1C)[n+](C)cn2CC(O)COCC1CC=CCC1 (stereo not given),-29.3% (active),-16.1,3.07
CCN1CCN(c2nc(Nc3cccc(F)c3)nc(N)c2[N+](=O)[O-])CC1,1.28% (inactive),-14.8,-3.28
CCC(=O)N1CCC2(CC1)CN(Cc1ccc(Cl)cc1)[C@@H](CO)c1[nH]c3cc(OC)ccc3c12,0.255% (inactive),-3.27,4.57
CN1c2ccc(-c3ccccc3F)cc2[C@@H]2[C@@H](CCN2C(=O)CN2CCOCC2)[C@H]1CO,-2.46% (inactive),-0.94,-0.302
O=C(Cc1ccc(Cl)cc1)NC1CCS(=O)(=O)C1 (stereo not given),-9.2% (inactive),1.76,1.96
S=C(NCc1cccnc1)Nc1ccc(Cl)cc1Cl,-27.1% (active),-3.2,-7.63
Cc1ccc(NNC(=O)c2c(F)cccc2Cl)cc1Cl,-32.7% (active),-2.5,-1.17
COc1ccc2c3c(n(C)c2c1)[C@@H](CO)N(C(=O)CN1CCOCC1)CC31CCN(Cc2ccncc2)CC1,1.45% (inactive),2.53,-1.13
Cc1nn(-c2ccccc2)c(C)c1/C=C/C(=O)OC(C)C(N)=O (stereo not given),0.439% (inactive),-2.9,-0.31
CC(=O)N1C[C@@H]2C(c3ccccc3)[C@@H](C1)N2C(=O)NC(C)C (stereo not given in full),1.98% (inactive),3.76,-1.21
Cc1cc2ccccn2c1C(=O)c1cccc(S(=O)(=O)N2CCOCC2)c1,-23.1% (active),-17.5,2.76
COc1ccc(-n2c(SCC(=O)NCc3ccco3)nnc2-c2c[nH]c3ccccc23)cc1,-0.435% (inactive),-16.1,3.4
O=C1NCCOCc2cn(nn2)CC[C@@H]1Cc1ccccc1,4.08% (inactive),6.55,-0.105

# Source: PubChem BioAssay AID720706 (Broad Institute, 2013)
